Some test systems named below: HCT-15 colon; HT29 colon; SNB-75 CNS; SNB-19 CNS; U251 CNS; PC-3 prostate; SK-MEL-5 melanoma; UACC-62 melanoma; LOX IMVI melanoma; SK-MEL-28 melanoma; SK-MEL-2 melanoma; EKVX NSCLC; SN12C renal; UO-31 renal; TK-10 renal; ACHN renal; CAKI-1 renal; A498 renal; CCRF-CEM leukemia; MOLT-4 leukemia.
Holding throughout (experiment): NCI-60 one-dose screen, 48 h (100 = growth as untreated, 0 = no growth, -100 = all killed)
What all share (details): 10 µM unless noted

Each structure is given as a SMILES string. Compounds without any hit were thinned out: in the full panel of roughly 83,000, 20% have a hit.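 Cell lines were cultured in 96-well plates, exposed to a single compound concentration, and assessed for percent growth 48 hours later.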 Values without a mark were called inactive. Active and inactive are the calls of the source. How the source made its calls: active means growth percent below 10; inactive means the rest.

Consider `O=c1oc2c(cnc3ccccc32)cc1-c1cccc(Cl)c1`, for which the growth in the assay with HCT-15 colon is 101%; in the assay with HT29 colon it was 108%; with SNB-75 CNS, 95.6%; with SNB-19 CNS, 98.5%; in the assay with U251 CNS, 98.2%; in the assay with PC-3 prostate, 97.7%. Moreover, the growth in the assay with SK-MEL-5 melanoma was 107%; in the assay on UACC-62 melanoma it was 96.1%; in the assay with LOX IMVI melanoma, 102%; in the assay on SK-MEL-28 melanoma it was 105%; in the assay on SK-MEL-2 melanoma, 118%; with EKVX NSCLC it was 99.1%. For the same compound, the growth with SN12C renal was 98.3%; in the assay with UO-31 renal, 90.4%; in the assay on TK-10 renal it was 118%; in the assay on ACHN renal, 104%; with CAKI-1 renal, 92%; in the assay with A498 renal, 83.1%. Besides, the growth is 76.5% in the assay with CCRF-CEM leukemia and 96.3% in the assay on MOLT-4 leukemia.
As to `COc1ccc(/C=N/Nc2c3ccccc3nc3ccccc23)cc1`, the growth in the assay with HCT-15 colon is 92.6%; in the assay on HT29 colon it was 93.9%; in the assay on SNB-75 CNS, 93.4%; in the assay with SNB-19 CNS it was 92.4%; in the assay on U251 CNS, 93.4%; with PC-3 prostate, 83.1%. Besides, the growth in the assay with SK-MEL-5 melanoma is 90.4%; with UACC-62 melanoma, 91.1%; in the assay with LOX IMVI melanoma, 92.9%; in the assay on SK-MEL-28 melanoma, 108%; in the assay with SK-MEL-2 melanoma, 82.2%; with EKVX NSCLC, 86.9%. Also, the growth with SN12C renal is 91%; in the assay with UO-31 renal, 76.1%; in the assay with TK-10 renal, 107%; in the assay with ACHN renal it was 98.9%; in the assay with CAKI-1 renal, 88.2%; in the assay on A498 renal it was 69.6%. For the same compound, the growth with CCRF-CEM leukemia was 90.8%; in the assay with MOLT-4 leukemia, 90.3%.
Regarding `Clc1ccc(Nc2nnc(CNc3ccccc3)c3ccccc23)cc1`, the growth in the assay with HCT-15 colon was 13.4%; in the assay with HT29 colon it was 0.551% (active); with SNB-75 CNS it was 19.6%; in the assay on SNB-19 CNS it was 25.9%; with U251 CNS, 9.66% (active); in the assay with PC-3 prostate, 7.15% (active). For the same compound, the growth is -69.1% (active) in the assay with SK-MEL-5 melanoma; 8.47% (active) in the assay on UACC-62 melanoma; 12.1% with LOX IMVI melanoma; 14.9% with SK-MEL-28 melanoma; 8.63% (active) in the assay with SK-MEL-2 melanoma; 16.9% in the assay on EKVX NSCLC. Besides, the growth in the assay on SN12C renal is 28.9%; in the assay on UO-31 renal, 1.91% (active); in the assay on TK-10 renal it was -0.692% (active); in the assay with ACHN renal it was 7.07% (active); with CAKI-1 renal it was 28.2%; with A498 renal, 24.7%. For the same compound, the growth in the assay with CCRF-CEM leukemia is 12.4%; in the assay with MOLT-4 leukemia, -9.21% (active).
In the case of `c1ccc2cc(Cn3cc(CSc4nc5ccccc5s4)nn3)ccc2c1`, the growth was 107% with HCT-15 colon; 95.7% in the assay on HT29 colon; 101% in the assay with SNB-75 CNS; 93.3% in the assay on SNB-19 CNS; 95.6% in the assay with U251 CNS; 93.1% in the assay with PC-3 prostate. Further, the growth is 107% in the assay on SK-MEL-5 melanoma; 84.8% in the assay with UACC-62 melanoma; 98.8% with LOX IMVI melanoma; 102% in the assay with SK-MEL-28 melanoma; 90.6% in the assay with SK-MEL-2 melanoma; 101% in the assay on EKVX NSCLC. Also, the growth was 94.5% in the assay with SN12C renal; 77.6% with UO-31 renal; 102% in the assay with TK-10 renal; 99.3% with ACHN renal; 83.3% with CAKI-1 renal; 97.3% in the assay on A498 renal. For the same compound, the growth in the assay on CCRF-CEM leukemia is 97.2%; with MOLT-4 leukemia it was 96.4%.
With `CCN1CCN(CCNc2nccc(-c3c(-c4ccc(F)c(O)c4)nc4occn34)n2)S1(=O)=O`, the growth in the assay on HCT-15 colon was 17.8%; in the assay with HT29 colon it was 20.1%; in the assay on SNB-75 CNS, 83.5%; in the assay on SNB-19 CNS, 73.7%; in the assay on U251 CNS, 45.7%; in the assay with PC-3 prostate, 13.7%. Also, the growth was -22.7% (active) with SK-MEL-5 melanoma; -44.9% (active) with UACC-62 melanoma; 15.6% in the assay on LOX IMVI melanoma; 42.2% in the assay with SK-MEL-28 melanoma; 1.39% (active) in the assay with SK-MEL-2 melanoma; 47.9% in the assay with EKVX NSCLC. For the same compound, the growth in the assay with SN12C renal is 33.9%; in the assay with UO-31 renal, 4.38% (active); with TK-10 renal, 44.9%; in the assay on ACHN renal, 16.5%; in the assay with CAKI-1 renal, 18.5%; with A498 renal, 49.1%. In addition, the results for the growth in the assay with CCRF-CEM leukemia and in the assay with MOLT-4 leukemia were 9.35% (active) and -9.69% (active), respectively.
On to `O=C(NNc1nc2cc(F)ccc2n2c(CN3CCOCC3)ccc12)c1ccccc1`, for which the growth with HCT-15 colon was 16.9%; in the assay with HT29 colon, 1.95% (active); in the assay with SNB-75 CNS it was 46.1%; in the assay with SNB-19 CNS, 18.8%; in the assay on U251 CNS, -34.5% (active); in the assay with PC-3 prostate it was 22.9%. In addition, the growth in the assay on SK-MEL-5 melanoma is -9.55% (active); with UACC-62 melanoma, -4.27% (active); in the assay with LOX IMVI melanoma, -39.6% (active); in the assay on SK-MEL-28 melanoma, 15.7%; in the assay with SK-MEL-2 melanoma, 34.6%; in the assay on EKVX NSCLC, 14.2%. In addition, the growth in the assay on SN12C renal is 10.1%; in the assay with UO-31 renal, 12.1%; with TK-10 renal, 46%; in the assay on ACHN renal, 8.05% (active); with CAKI-1 renal it was 7.45% (active); in the assay on A498 renal, -22.4% (active). Also, the growth in the assay with CCRF-CEM leukemia is 3.36% (active); in the assay on MOLT-4 leukemia, 2.3% (active).
As for `CCCCCCCCn1ccc2cc(NC(=O)CN=[N+]=[N-])ccc21`, the growth with HCT-15 colon is 96.8%; in the assay on HT29 colon, 104%; in the assay with SNB-75 CNS it was 99.6%; with SNB-19 CNS it was 97.1%; in the assay with U251 CNS it was 88.7%; in the assay on PC-3 prostate, 91.2%. For the same compound, the growth in the assay with SK-MEL-5 melanoma was 98%; in the assay on UACC-62 melanoma it was 84.2%; in the assay on LOX IMVI melanoma it was 104%; with SK-MEL-28 melanoma, 109%; with SK-MEL-2 melanoma, 99.3%; in the assay with EKVX NSCLC it was 84.9%. The growth with SN12C renal is 107%; in the assay on UO-31 renal it was 70%; with TK-10 renal, 111%; in the assay on ACHN renal, 104%; in the assay with CAKI-1 renal, 93.3%; with A498 renal it was 96.7%. Further, the growth in the assay on CCRF-CEM leukemia was 39%; with MOLT-4 leukemia, 93.3%.
Consider `C=CC(=O)Nc1cccc(Oc2nccc(Nc3nnc(-c4ccc(Br)cc4)s3)n2)c1`, for which the growth with HCT-15 colon was 88.6%; in the assay on HT29 colon it was 116%; with SNB-75 CNS, 87.5%; in the assay on SNB-19 CNS, 97%; in the assay with U251 CNS it was 97.5%; with PC-3 prostate it was 89.5%. In addition, the growth with SK-MEL-5 melanoma is 94.7%; in the assay with UACC-62 melanoma it was 87.6%; in the assay on LOX IMVI melanoma, 91.9%; in the assay with SK-MEL-28 melanoma, 108%; in the assay with SK-MEL-2 melanoma, 110%; with EKVX NSCLC, 101%. Further, the growth with SN12C renal is 99.2%; in the assay with UO-31 renal, 78.9%; in the assay on TK-10 renal it was 152%; in the assay with ACHN renal it was 100%; in the assay with CAKI-1 renal, 81.2%; in the assay on A498 renal, 101%. Moreover, the growth with CCRF-CEM leukemia was 87.3%; in the assay on MOLT-4 leukemia, 100%.
